Compound activity (PubChem)
A selection: hits, their analogues and other compounds. The true share with any hit is near 10%.
HPGD inh: inhibitors of human 15-hydroxyprostaglandin dehydrogenase (HPGD); Potency, µM, usual class: inhibitors; P15428; AID 894; 150,000 compounds, 4.3% hits; purified HPGD, NADH fluorescence kinetic, PGE2 substrate
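20 nM HPGD preincubated 15 min at room temperature with compound in 50 mM Tris-HCl pH 8, 0.01% Tween 20. Started with 1 mM NAD+ and 30 uM prostaglandin E2; NADH fluorescence (360/450 nm) read 5 times over 30-s intervals, last minus first.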
Lamin A splicing: LMNA splicing modulation. HeLa LMNA splicing GFP/RFP minigene ratio, 48 h. Potency, µM (top dose mostly 46.1 µM), usual class: inhibitors. 200,000 compounds, 0.01% hits. AID 1487; active = well fitted inhibition curve with a large enough effect in the signal ratio, with a control signal flat, not every such curve was filed as active; inconclusive = small, poorly fitted or top-dose-only effect, or effect the other way, or a change in a side signal; the % refers to the signal ratio
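S3 HeLa stable clones carrying a lamin A-EGFP splicing minigene plus DsRed2 were seeded at 600 cells/well in Opti-MEM with 2% FBS, pin-dosed and incubated 48 h at 37°C. Acumen cytometry (488 nm) gave the GFP/RFP total-intensity ratio.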
12-hLO inh: 12-hLO (ALOX12) enzyme inhibition; P18054; purified 12-hLO, xylenol orange hydroperoxide absorbance; Potency, µM (highest dose often 57.1 µM), actives largely listed as inhibitors; 150,000 compounds, 0.12% hits; AID 1452; active = well fitted inhibition curve with a large enough effect; inconclusive = small, poorly fitted or top-dose-only effect; also: nearly all actives have a fitted effect of over 55% in size
Target sequence (P18054 whole entry, looked up): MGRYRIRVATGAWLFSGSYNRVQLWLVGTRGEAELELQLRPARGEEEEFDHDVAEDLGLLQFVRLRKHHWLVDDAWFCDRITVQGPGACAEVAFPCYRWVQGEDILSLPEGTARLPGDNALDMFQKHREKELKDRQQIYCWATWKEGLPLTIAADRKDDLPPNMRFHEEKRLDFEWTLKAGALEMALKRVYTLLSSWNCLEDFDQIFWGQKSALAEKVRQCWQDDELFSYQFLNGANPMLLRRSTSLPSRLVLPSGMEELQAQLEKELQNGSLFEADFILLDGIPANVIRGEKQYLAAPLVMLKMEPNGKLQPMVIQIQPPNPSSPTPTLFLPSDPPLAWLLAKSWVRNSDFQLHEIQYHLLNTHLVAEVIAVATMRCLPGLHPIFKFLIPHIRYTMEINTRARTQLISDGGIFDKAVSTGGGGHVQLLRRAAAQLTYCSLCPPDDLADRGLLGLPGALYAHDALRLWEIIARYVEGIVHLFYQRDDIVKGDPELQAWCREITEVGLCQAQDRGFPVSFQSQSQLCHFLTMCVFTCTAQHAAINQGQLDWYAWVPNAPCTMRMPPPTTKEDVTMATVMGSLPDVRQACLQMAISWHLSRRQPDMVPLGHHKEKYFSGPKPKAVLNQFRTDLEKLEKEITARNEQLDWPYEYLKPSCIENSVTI
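Hydroperoxide formation by human 12-lipoxygenase from 40 uM arachidonic acid was followed colorimetrically via ferric-xylenol orange complex, using the 573/405 nm absorbance ratio. Enzyme concentration was 150 nM, with 30 min reaction at room temperature.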
PNC inhibitor: inhibitors of perinucleolar compartment assembly; 140,000 compounds, 3.1% hits; PC3M PTB-GFP, PNC prevalence imaging, 16 h; hits give low values; activity change (PNC), negative = inhibition, % at 10 µM; AID 2417;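 active = readout at or below -70, meaning at least 70% loss of cells showing the perinucleolar compartment, a nuclear body marking cancer cells; inconclusive = readout between -30 and a set limit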
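PC3M cells stably expressing PTB-GFP, 750–1000 cells/well, treated 16 h at 37 °C with compound (23 nl of library stock), in duplicate. After paraformaldehyde fixation and Hoechst stain, imaged at 20x; PNC prevalence scored by image analysis.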
ALDH1A1 block: ALDH1A1 (human) enzyme inhibition; 220,000 compounds, 7.3% hits; Potency, µM (doses to about 75.3 µM), actives largely listed as inhibitors; Purified ALDH1A1, NADH fluorescence, propionaldehyde substrate; P00352
Hits are given with their value; - = inactive; ? = inconclusive; . = no result given; ! = a repeat was not active; [ ] = another dose, or the depositor's remark. Unless noted, calls follow the shape of the dose curve; as a rule, active = well fitted inhibition curve with a large enough effect (not every such curve was filed as active); inconclusive = small, poorly fitted or top-dose-only effect, or another doubt; inactive = no such curve, though single readings can be large or run the other way.

SMILES | HPGD inh | Lamin A splicing | 12-hLO inh | PNC inhibitor | ALDH1A1 block
Cc1ccc(S(=O)(=O)NCC(c2ccc(N(C)C)cc2)N2CCc3ccccc32)cc1C (stereo unspecified) | . | - | . | . | .
CCC(=O)Nc1cccc(NC(=S)NC(=O)c2ccccc2)c1 | - | ? | - | - | ?
COC(=O)c1[nH]c2c(c1C)C(=O)CC(c1cc(OC)ccc1OC)C2 (stereo unspecified) | - | ? | - | ? | -
CC(C)OC(=O)Cn1nnc(-c2ccccc2)n1 | - | - | - | - | -
COC(=O)C1CCN(CC(=O)Nc2cc(Cl)ccc2OC)CC1 | . | . | . | . | -
O=C1C2CCCN2C(c2ccc(F)cc2)N1c1ccc(Cl)cc1 (stereo unspecified) | - | ? | - | -98.4 | -
CCOC(=O)CCS(=O)(=O)c1nc(-c2ccccc2)cc(C(F)(F)F)n1 | 15.8µM | ? | - | - | -
COC(=O)C1=C(C)NC(=S)NC1c1ccc(-c2cccc(Cl)c2)o1 (stereo unspecified) | - | ? | ? | - | 2µM
Cc1ccc(CSc2ncn(-c3ccccc3)n2)cc1 | 20µM | - | - | - | 16µM
COc1ccc(N2CCCn3c2nc2c3c(=O)n(CCCc3ccccc3)c(=O)n2C)cc1 | - | ? | - | - | -
O=C1[C@H]2[C@H]3[C@H](O)[C@H](O)C/C(=N/OCc4ccccc4)[C@@H]3CC[C@@H]2C(=O)N1Cc1ccc2c(c1)OCO2 | . | . | . | . | -[13.5 µM]
Cc1cc(-c2n[nH]c(=S)n2/N=C/c2ccc(Cl)c([N+](=O)[O-])c2)n[nH]1 | 7.9µM | - | - | - | 14µM
Cc1c(O)nc(SCC(=O)Nc2ccc3c4c(cccc24)CC3)n(-c2ccccc2)c1=O | - | ? | - | -113 | ?
C=CCNC(=O)c1ccc2nc(-c3ccccc3)c(-c3ccccc3)nc2c1 | ? | - | - | - | ?
COc1cccc(Oc2nc(C)nc3c2oc2ccccc23)c1 | . | - | . | . | .
COc1ccc(C2C(C(=O)N3CCC(C)CC3)c3ccccc3C(=O)N2C)cc1 (stereo unspecified) | - | - | - | -86 | -
S=C1NCCc2ccc(Cl)cc2C1c1ccccc1Cl (stereo unspecified) | - | - | ? | -100 | -
O=C(c1cnc2ccccn2c1=O)N1CCCc2ccccc21 | - | - | - | - | 8.9µM
CCCCc1nc2c(c3c1C[C@H](C)OC3)CN(C(=O)C1CC1)CC2 | - | -[9.22 µM] | -[11.4 µM] | . | -[13.5 µM]
COC(=O)c1cnc2ccccc2n1 | - | - | - | - | -
CCCCn1c(=O)c(-[n+]2ccccc2)c([O-])c2ccccc21 | - | - | - | - | 14µM
CCOc1ccccc1C(=O)Nc1ccsc1C(=O)OC | - | ? | - | -110 | -
CCOc1ccc(CNC(=O)c2cnc3c(C)cccn3c2=O)cc1 | . | - | . | . | .
C/C=C/c1ccc(OCCCCOc2ccccc2F)c(OC)c1 | - | - | - | -125.2 | ?
COc1ccccc1NC(=O)CC1SC(=N)N(c2ccccc2)C1=O (stereo unspecified) | . | ? | . | . | -
SMILES | HPGD inh | Lamin A splicing | 12-hLO inh | PNC inhibitor | ALDH1A1 block
CCc1ccc(OC2=NS(=O)(=O)c3ccccc32)cc1 | . | . | . | . | -
CCOC(=O)c1cc(C)[nH]c(=S)c1C#N | - | -[0.0737 µM] | - | - | 20µM
CCOc1cc(/C=C(\C#N)C(=O)NCC2CCCO2)ccc1OCC(N)=O (stereo unspecified) | . | - | . | . | -
Cc1cc(C(=O)COC(=O)c2cccn2C)c(C)n1Cc1ccco1 | . | - | . | . | 25µM
CCN1/C(=C/C(C)=O)Sc2ccc(OC)cc21 | 13µM! | ? | - | ? | ?
CCOC(=O)c1sc2ncn(/N=C/c3ccc(O)cc3)c(=O)c2c1C | . | - | . | . | 20µM
CCOC(=O)c1c(NC(=S)NCC2CCCO2)sc(C)c1C (stereo unspecified) | . | -[9.22 µM] | . | . | 17.8µM
C#CCNC(=O)C1=C[C@@H](c2ccccc2)C[C@@H](OCc2ccc(CO)cc2)O1 | . | . | . | . | -
Cc1ccccc1-c1nc2ccccc2c(=O)n1/N=C/c1ccccc1[N+](=O)[O-] | 22µM | - | - | - | 14µM
Cc1ccc(S(=O)(=O)NCCCNC(=O)c2ccccc2)cc1 | - | - | - | - | 13µM
COc1ccc(Cc2nnc(NC(=O)c3c(-c4ccccc4)noc3C)s2)cc1OC | - | - | - | - | 32µM
CC1CCN(C(=O)CN2CCSc3ccc(S(=O)(=O)N(C)C)cc32)CC1 | . | - | . | . | .
O=[N+]([O-])c1ccccc1-c1cc(-c2ccccc2O)n[nH]1 | 13µM | - | - | -83 | ?
CCOCCCNC(=O)CNC(=S)N(Cc1ccccc1F)C1CCCCC1 | - | ? | - | - | 14µM
Cc1cc(C)c(S(=O)(=O)N2CCN(C(=O)N(C)C)CC2)c(C)c1 | . | ? | . | . | 4.5µM
COc1ccccc1-c1cncnc1NCc1cccs1 | . | - | . | . | -
O=C(Oc1cccc(OC(=O)N2CCCCC2)c1)N1CCCCC1 | . | . | . | . | -
COc1ccc(OCCCC(=O)Nc2nncs2)cc1 | - | - | - | -100.0 | -
COc1ccc2cc(CN(CCCN3CCOCC3)Cc3nnnn3C3CCCCC3)c(=O)[nH]c2c1 | - | - | - | - | 13µM
CCN(CC)CCCC(C)NC(=O)c1ccc(-n2c(=O)c(=O)[nH]c3ccccc32)cc1 (stereo unspecified) | - | . | - | . | -
O=[N+]([O-])c1ccc(/C=C/c2ccc3ccccc3n2)cc1 | . | . | . | . | -
CCOC(=O)C1=C(c2ccccc2)N=c2s/c(=C\c3cccc(O)c3)c(=O)n2C1c1cccs1 (stereo unspecified) | - | ? | - | - | -
CN(C)/C=C1\NC(=S)N(c2ccc(Cl)cc2)C1=O | . | . | . | . | 20µM
CC1=NCCN1S(=O)(=O)c1c(C(C)C)cc(C(C)C)cc1C(C)C | . | . | . | . | 2.2µM
Cc1ccc(Cn2nnc3c(=O)[nH]c(C4CCN(S(=O)(=O)c5ccc(C)cc5)CC4)nc32)cc1 | - | ? | - | - | -
SMILES | HPGD inh | Lamin A splicing | 12-hLO inh | PNC inhibitor | ALDH1A1 block
C=CCSc1n[nH]c(-c2ccc(OC)cc2)n1 | 14µM | - | - | - | ?
CCOc1cc2c(cc1OCC)C(c1ccccc1)N(c1ccccc1)C(=O)C2 (stereo unspecified) | - | - | - | -93 | -
COc1ccc2[nH]cc(C=O)c2c1 | - | - | - | - | ?
CC(C)CC(=O)N1c2nc(C(C)C)nn2C2(CCCCC2)[C@@H]2CCCC[C@@H]21 | . | - | . | . | .
Cc1noc(C)c1C(=O)N1CCC2(CC1)CN(C(=O)Nc1cccc(F)c1)C2 | - | . | - | . | -
Nc1cc(Cl)c(N)c(Cl)c1 | - | . | - | . | ?
NCC(=O)O | - | . | - | . | -
CC1Cc2cc(S(=O)(=O)N3CCN(c4ccccc4F)CC3)ccc2N1C(=O)C1CCC1 (stereo unspecified) | . | - | . | . | .
Cc1cc(C(F)F)n2ncc(C(=O)N3CCCCC3)c2n1 | 11.2µM | - | - | - | -
O=C(O)CN(c1ccccc1[N+](=O)[O-])S(=O)(=O)c1ccccc1 | . | . | . | . | -
CC(C)CCn1c(SCc2ccc(F)cc2Cl)nc2ccsc2c1=O | . | - | . | . | .
